Results filed as inconclusive are left out. A number with no mark means an inactive call. Active and inactive are the calls of the source. The call rests on the fitted dose curve; in most records, active means well fitted cell-killing curve with a large enough effect; inconclusive means small, poorly fitted or top-dose-only effect, or effect the other way; inactive means no such curve, though single readings can be large or run the other way.
Potency means the concentration at half of the fitted maximal effect.

The assay in a line: Quantitative High-Throughput drug screen in 47 multiple myeloma cell lines against the NCATS MIPE library collection: UTMC2_PLB cell viability assay (AID 1919868). Further: nearly all actives have a fitted effect of over 55% in size. The conditions noted are these: CellTiter-Glo ATP luminescence, 48 h; viability (% of DMSO control): at 45.8 µM (top of the series) unless noted. The method in brief: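 500 cells/well; MIPE 4.0 drugs pin-transferred; 48 h, 37C, 5% CO2. CellTiter-Glo, 5 min RT, luminescence. Controls: DMSO 100%, media 0%.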
Regarding `COc1cc(C(C)C)c2c(c1)S(=O)(=O)N(COc1cc(=O)n3cccc(OCCN4CCCCC4)c3n1)C2=O`, the Potency was 26.4 µM (active).
On to `COc1ccc(OC)c(-c2nnc3ccc(-c4ccc(OC)c(O[C@@H]5CCOC5)c4)nn23)c1`, for which the Potency is 9.35 µM (active).
On the same count and under the same terms, with `CC(C)c1ccccc1Cc1cc(C(=O)Nc2ccc(S(=O)(=O)c3ccccc3C(C)(C)C)cc2)c(O)c(O)c1O` the figure was 4.69 µM (active).
Consider `Nc1ccc(S(=O)(=O)Nc2ncccn2)cc1`, for which the “viability (% of DMSO control)” value was 147%.
In the case of `C[C@@H]1CN(CC(=O)Nc2ccc3c(c2)Cc2cccc(-c4cc(=O)cc(N5CCOCC5)o4)c2S3)C[C@H](C)O1`, the Potency is 6.62 µM (active).
Consider `CCCn1c(=O)c2[nH]c(-c3cnn(Cc4cccc(C(F)(F)F)c4)c3)nc2n(CC)c1=O`, for which the “viability (% of DMSO control)” value is 166%.
Regarding `CN(C)CC(C)(C)CNc1nn2c(-c3ccccc3)nnc2cc1C1CCC1`, the Potency was 1.05 µM (active).

These data come from PubChem BioAssay (NCATS).
